Source: PubChem BioAssay
Pf Dd2 inh = Plasmodium falciparum Dd2 growth inhibition; P. falciparum Dd2 growth, SYBR Green, 72 h; Potency, µM (series often up to 28.9 µM), most hits filed as inhibitors; 4.3% of 120,000 active; AID 1347417; active = well fitted inhibition curve with a large enough effect; also: nearly all actives have a fitted effect of over 65% in size
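Readout: SYBR Green fluorescence, 485 nm excitation, 535 nm emission, after ~16 h lysis at 37C. Before that, Dd2-infected red cells (2.5% hematocrit) grew 72 h with compound, 29 uM top final concentration.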
Numbers stand for hits; n = inactive; ! = not confirmed by another sample. Many of the other results were omitted from the sample, so hits are more common in it than they were.

SMILES	Pf Dd2 inh
CCn1cnnc1-c1nn(C)c2c1CN(C(=O)c1nn(C)c3ccccc13)CC2	n
COc1cccc(-c2nc(SCC(=O)Nc3ccc4c(c3)OCCO4)c(-c3ccccc3)[nH]2)c1	n
CCOc1ccc(-c2oc3ccccc3c(=O)c2O)cc1OCC	10µM
CNCc1ccccc1OC	n
O=C(c1ccc(Cl)cc1)N1CC2(CCCN(Cc3ccccn3)C2)Cc2ccccc21 (centres undefined)	n
CN1C(=O)C(c2ccccc2)CC12CCN(C(=O)C1CCCC1)CC2 (centres undefined)	n
COc1ccc(NC(=O)Cc2c[nH]c3ncc(-c4ccccc4)cc23)cn1	n
COC(=O)N1CCC2(C1)C(=O)N(CCc1ccccc1)c1ccccc12 (centres undefined)	12.6µM!
COc1ccc2c(ccn2CCNC(=O)Cn2nc3c(cc2=O)CCCC3)c1	n
CCOc1ccc(CN2CCN(c3ncnc4sc5c(c34)CC(C)CC5)CC2)cc1 (centres undefined)	n
O=C(NCc1n[nH]c2c1CCC2)c1coc(COc2cccc(F)c2F)n1	n
CC(C)c1ccc(S(=O)(=O)c2nnn3c2nc(N2CCN(C)CC2)c2sccc23)cc1	n
COc1ccc(-c2cnc(Nc3cccc(N[S+](C)(=O)[O-])c3)c3c2CCO3)cn1	n
O=C(NCCN1CCCCC1)c1cc2c(s1)CCN(C(=O)c1ccc(Cl)cc1)C2	n
CCN(CC1CCCO1)C(=O)C1CCN(c2nc(-c3ccccc3)nc3c2CCC3)CC1 (centres undefined)	11µM
COc1ccc(-c2nc3c(c(=O)[nH]2)CCN(C(=O)c2nccc4ccccc24)C3)cc1	5µM
CCC(Sc1nc2cc3c(cc2c(=O)n1CCCC(=O)NCc1ccc(OC)cc1)OCO3)C(=O)NCCCOC (centres undefined)	n
COc1ccc(C(=O)NCC2CCOC2)cc1OC1CCN(C(C)C)CC1 (centres undefined)	n
CC(=O)N1CC2(CCCN2Cc2cccnc2)Cc2ccccc21 (centres undefined)	n
Cn1cc(C(=O)NCCc2noc(-c3ccncc3)n2)cn1	n
Cn1cnc(S(=O)(=O)N2CCCC(C(=O)NC3CCCC3)CCNC(=O)CC2)c1 (centres undefined)	n
O=C(NCc1c[nH]c2ncccc12)c1cccc2[nH]ccc12	n
CCOC(=O)N1CCc2c(sc3c2c(=O)n(-c2ccc(CC)cc2)c(=O)n3Cc2ccc(F)cc2Cl)C1	10µM
CCOc1ccc(C(=O)N2CCC3(CC2)NC(=O)N(Cc2ccc(F)cc2)C3=O)cc1	n
Cc1cccc(CN2CCn3c(nnc3[C@@H]3C[C@@H](O)CN3Cc3cccnc3)C2)c1	n
SMILES	Pf Dd2 inh
CCOc1cc(C2C(C(=O)OC)=C(C)NC3=C2C(=O)c2ccccc23)ccc1OC (centres undefined)	10µM
COc1ccc(C(=O)N2CCCn3nc(C)c(-c4ccccc4-c4ccccc4)c32)cn1	n
CC(C)CC(=O)N1[C@@H]2CC[C@H]1CC(NC(=O)c1ccncc1)C2 (some centres undefined)	n
CN1Cc2nc(Nc3ccc(C(F)(F)F)cc3)ccc2OCC1=O	n
OC[C@@H]1CN(Cc2ccco2)C[C@H]1c1ccccn1	n
O=C1CO[C@H]2CN(Cc3c[nH]c4ccccc34)C[C@H]2N1Cc1ccccn1	n
CN1CCCC2(CCN(S(=O)(=O)c3ccc4[nH]c(=O)[nH]c4c3)C2)C1=O (centres undefined)	n
Cc1ccc(NC(=O)c2cc(-c3ccc(Br)s3)nc3ccccc23)cc1F	n
Cc1ccccc1C(=O)N1CCCN(c2nnc3ccc(Cl)cn23)CC1	n
Cc1ccc(NC(=O)c2ccc3c(c2)N(C)C2CCCCN2C3=O)cc1C (centres undefined)	n
O=C(Nc1c(C(=O)N2CCN(c3ccccc3F)CC2)oc2ccccc12)c1ccccc1F	n
COc1ccc(C(=O)N2CCCCCCNC(=O)CC2)cc1	n
Cc1nn(-c2ccc(F)cc2)c(Oc2ccc(F)cc2F)c1CCC(=O)N(C)C(C)C	n
CN1CCC([C@@H]2CN(C(=O)c3nn(C)c4ccccc34)C[C@H]2C(N)=O)CC1	n
CC(C)(C)n1nnnc1C1CC2(CCOCC2)C(=O)N1Cc1cccs1 (centres undefined)	n
Cc1cccc(CSc2nc3cccnc3n2Cc2ccc(C(=O)NCc3ccco3)cc2)c1	n
O=C1NCCN2CC3(CCN(S(=O)(=O)c4cccc5cccnc45)CC3)CC12 (centres undefined)	n
CN1c2cc(C(=O)NCCc3ccccc3)ccc2C(=O)N2CCCC21 (centres undefined)	n
COc1ccc(CNC(=O)CCCn2c(SCC(N)=O)nc3cc4c(cc3c2=O)OCO4)cc1	n
Cc1cn(CC(=O)N2C[C@@H](C)[C@](O)(C(C)C)C2)c(=O)[nH]c1=O	n
CCn1ncc(C(=O)N[C@@H]2CN(c3ncccn3)C[C@H]2CO)c1C	n
Cc1noc(-c2cn(C3CCN(C(=O)c4cccc(Br)c4)CC3)nn2)n1	n
Cc1ccc(Nc2nnc(-c3ccc(C)c(S(=O)(=O)N4CCN(C)CC4)c3)c3ccccc23)c(C)c1	7.94µM
O=C(Nc1cccc(-n2cccn2)c1)C1CCCN1C(=O)C1CC1 (centres undefined)	n
NCc1ccc(-c2ccccn2)cc1	n
SMILES	Pf Dd2 inh
Cc1ccc(NC(=O)CCS(=O)(=O)c2cc(Br)cc3c2N(C(=O)C2CC2)CC3)cc1	1µM
CCCCc1ccc(NC(=O)N2CCCC2c2nncn2C2CCCC2)cc1 (centres undefined)	n
Cc1c(CN2CCC(O)(c3ccccc3)[C@H](N3CCCC3)C2)cnn1C (some centres undefined)	0.45µM
CCNc1ncnc2sc3c(c12)CCN(C(=O)COC)C3	n
CN(c1ccccc1)c1ccc2nnc(-c3cc(C(=O)NCc4ccncc4)ccn3)n2n1	n
O=C(C[C@@H]1C[C@H]2O[C@H](CNC3CCNCC3)[C@@H](O)[C@H]2O1)N1CCOCC1	n
O=C1CCN(S(=O)(=O)c2cccs2)CCCCCCN1	n
O=C(c1coc(COc2ccc(F)cc2Cl)n1)N1CCCCO1	n
C=CCOc1ccccc1CN(CC)C(=O)C1CCN(c2ncccn2)CC1	n
COc1ccccc1CNC(=O)Cc1c(C)c2c(cc(C)c3c(C)c(C)oc32)oc1=O	n
CO[C@H]1C(=O)N(C2CCN(C(=O)Nc3ccccc3F)CC2)[C@H]1c1ccncc1	n
COc1ccc(-c2ccc3nnc(CNC(=O)C(C)Oc4cccc(Cl)c4)n3n2)cc1 (centres undefined)	n
Cc1ccccc1Nc1c(-c2ccc(N3CCOCC3)cc2)nc2cccc(C)n12	10µM
CC(=O)Nc1cccc(-c2nc(-c3c(C)noc3C)cc3cc(C)oc23)c1	n
Cc1ccc(CSc2nc(-c3ccccc3C)nc3c2Cc2c(CO)cnc(C)c2O3)cc1	5.01µM
CCOC(=O)C1(Cc2ccccc2)CCNCC1	5.62µM
CC(C)N1CCN(C2CCOC3(CCN(C(=O)Cc4cccc(F)c4)CC3)C2)CC1 (centres undefined)	n
COc1cc(Cl)ccc1C(=O)N1C[C@@H](CO)[C@H](c2ccncc2)C1	n
Cc1ccc(N2CC(c3noc(C4(c5ccccc5)CC4)n3)CC2=O)cc1 (centres undefined)	n
CCCN(Cc1ccncc1)C(=O)c1cnc(-c2ccccn2)[nH]c1=O	12.6µM
CS(=O)(=O)c1ccc(CN2CCOC[C@H]2c2ncc(-c3cccc(Cl)c3)[nH]2)cc1	n
c1ccc(-c2nc(-c3cnccn3)no2)c(OC2CCNC2)c1 (centres undefined)	n
Cc1cc(C)cc(Nc2nc3c(S(=O)(=O)c4cccc(Cl)c4)nnn3c3ccsc23)c1	n
O=S(=O)(c1cccc(Cl)c1)c1nnn2c1nc(NCc1ccc3c(c1)OCO3)c1sccc12	n
CS(=O)(=O)N1C[C@H]2CCN(Cc3ccccc3F)C[C@H]21	n
O=C1NCCCCCCN(C(=O)c2ccco2)[C@H]2CCCC[C@@H]12	n
